# Counter-ions that a name gives are not always drawn.
# Test system: NCI-H1688
# Experiment: inhibition of cell viability relative to untreated control (fraction); higher = stronger growth inhibition, active = 0.5 or more
# Settings: 30 µM; 24 h
# How it was run: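 NCI-H1688 small cell lung cancer cells were plated in 96-well plates at 3 × 10^3 cells/well, and 24 h later they were exposed to a natural compound library (TargetMol) at 30 µM for 24 h at 37°C with 5% CO2. Viability was measured in triplicate using Cell Counting Kit-8, read as absorbance at 450 nm. Inhibition of cell viability is given as a fraction, calculated from viability normalised to untreated cells.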
row,SMILES,inhibition of cell viability
1,O=C(O)/C=C/c1ccccc1 [Cinnamic acid],-0.0303 (inactive)
2,O=C(O)C1=C[C@@H](O)[C@@H](O)[C@H](O)C1 [Shikimic Acid],0.0707 (inactive)
3,Cc1cc(O)c2c(c1)C(=O)c1cc(O)cc(O)c1C2=O [Emodin],0.493 (inactive)
4,O=C1/C(=C2\Nc3ccccc3C2=O)Nc2ccccc21 [Indigo],-0.275 (inactive)
5,O=C1CCC[C@@H]2[C@H]3CCC[N+]4([O-])CCC[C@@H](CN12)[C@@H]34 (stereo partly drawn) [Oxymatrine],0.0776 (inactive)
6,O=C(O)[C@H]1O[C@@H](Oc2cc3oc(-c4ccc(O)cc4)cc(=O)c3c(O)c2O)[C@H](O)[C@@H](O)[C@@H]1O [Breviscapin],0.262 (inactive)
7,CC1(C)C(O[C@@H]2OC[C@@H](O)[C@H](O)[C@H]2O)CC[C@]23CC24CC[C@]2(C)[C@@H]([C@@]5(C)CC[C@@H](C(C)(C)O)O5)[C@H](O)C[C@@]2(C)C4C[C@@H](O[C@@H]2O[C@H](CO)[C@@H](O)[C@H](O)[C@H]2O)C13 (stereo partly drawn) [Astragaloside IV],-0.0383 (inactive)
8,OC[C@H]1O[C@@H](O[C@@H]2[C@@H](CO)OC(O)(CO)[C@H]2O)[C@H](O)[C@@H](O)[C@H]1O (mixture of isomers) [Lactulose],0.135 (inactive)
9,OC[C@@H](O)[C@@H](O)[C@H](O)[C@H](O)CO [D-Mannitol],-0.179 (inactive)
10,COc1ccc(-c2cc(=O)c3c(O)cc(O)cc3o2)cc1O [Diosmetin],0.314 (inactive)
11,CN(C)[C@@H]1C(O)=C(C(N)=O)C(=O)[C@@]2(O)C(O)=C3C(=O)c4c(O)cccc4[C@@](C)(O)[C@H]3C[C@@H]12 [Tetracycline hydrochloride],0.293 (inactive)
12,CC(C)CCC[C@@H](C)[C@H]1CC[C@H]2[C@@H]3CC=C4C[C@@H](O)CC[C@]4(C)[C@H]3CC[C@]12C [Cholesterol],-0.0392 (inactive)
13,CC1(C)CC[C@]2(C(=O)O[C@@H]3O[C@H](CO[C@@H]4O[C@H](CO)[C@@H](O)[C@H](O)[C@H]4O)[C@@H](O)[C@H](O)[C@H]3O)CC[C@]3(C)C(=CC[C@@H]4[C@@]5(C)CC[C@H](O[C@@H]6OC[C@H](O)[C@H](O)[C@H]6O)[C@@](C)(CO)[C@@H]5CC[C@]43C)[C@@H]2C1 [Asperosaponin Ⅵ],0.0344 (inactive)
